Source: PubChem BioAssay (The Scripps Research Institute Molecular Screening Center)
CHRM1 agonist: activates human CHRM1 receptor; CHO-K1 hM1, Fluo-8 calcium fluorescence, agonist mode; 0% DMSO, 100% acetylcholine EC100; 0.33% of 360,000 active; activation, % at 3 µM;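 active = activation above the run's mean compound activation plus 3 SD, cut at about 16% in these data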;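 also: peak over basal fluorescence ratio within a 140 s kinetic read after compound addition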
Target sequence (P11229 whole entry, looked up): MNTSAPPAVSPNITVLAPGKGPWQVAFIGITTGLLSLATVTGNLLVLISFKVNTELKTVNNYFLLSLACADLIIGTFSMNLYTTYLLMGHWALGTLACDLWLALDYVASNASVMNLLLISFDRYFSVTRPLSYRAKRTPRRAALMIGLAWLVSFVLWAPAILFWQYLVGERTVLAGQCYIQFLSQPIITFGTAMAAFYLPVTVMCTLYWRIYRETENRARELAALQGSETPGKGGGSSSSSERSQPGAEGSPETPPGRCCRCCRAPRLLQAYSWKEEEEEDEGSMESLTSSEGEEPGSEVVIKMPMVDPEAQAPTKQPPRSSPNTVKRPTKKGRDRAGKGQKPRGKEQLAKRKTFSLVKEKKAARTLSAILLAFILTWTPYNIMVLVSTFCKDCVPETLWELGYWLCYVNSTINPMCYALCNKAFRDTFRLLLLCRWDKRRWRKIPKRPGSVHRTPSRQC
M1 PAM parental: counter-screen for M1 PAMs: effect in parental CHO-K1 cells | AID 602247 | 0.02% of 360,000 active | ATP EC20, Fluo-8 calcium fluorescence; 0% at ATP EC20, 100% at ATP max | activation, % at 3 µM;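 active = activation above the run cutoff, the mean activation of all test compounds plus 3 SD, cut at about 40% in these data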;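 also: peak over basal fluorescence ratio in a 140 s read after ATP addition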
M1 antag: blocks human M1 muscarinic receptor; CHO-K1 hM1, Fluo-8 calcium fluorescence, ACh EC80 antagonist; inhibition, % at 3 µM; 1.3% of 360,000 active; AID 588852;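 active = percent inhibition above its own plate's cutoff, namely the mean of that plate's compound wells plus 3 SD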;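 also: peak over basal fluorescence ratio during 140 s after agonist addition; 0% = ACh EC80 plus DMSO and 100% = DMSO alone without agonist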
CHO-K1 Ca ag: counter-screen for M1 agonists: effect in parental CHO-K1 cells; Fluo-8 calcium fluorescence; scaled to maximal ATP response, vehicle zero; 0.48% of 360,000 active; activation, % at 3 µM; AID 602248; in the data active = activation above about 15%;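 also: untransfected CHO-K1 host cells lacking M1 receptor as counterscreen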
M1 PAM: positive allosteric modulators of human M1 muscarinic receptor. CHO-K1 hM1, Fluo-8 calcium fluorescence, ACh EC20; 0% = ACh EC20, 100% = maximal ACh. P11229. activation, % at 3 µM. 0.088% of 360,000 active; in the data active = activation above about 19%, passing the limit was not always enough
CHO-K1 Ca antag: M1 antagonist counterscreen hit in parental CHO-K1 cells. 0.6% of 360,000 active. ATP-induced calcium, Fluo-8 fluorescence. AID 602250. inhibition, % at 3 µM;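 active = inhibition above a per-plate cutoff, the plate's mean sample inhibition plus 3 SD, cut at about 24% in these data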;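 also: 0% = DMSO plus EC80 ATP and 100% = DMSO alone without ATP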
* marks the source's active call; other numbers are inactive results. Only some compounds are listed: those with a hit (about 2.4% of all), similar ones and a draw of the others.

What do the screens show for `CCOCc1nnc(NC(=O)C2c3ccccc3Oc3ccccc32)s1`?
CHRM1 agonist: 6; M1 PAM parental: 16; M1 antag: 12; CHO-K1 Ca ag: 20*; M1 PAM: -13; CHO-K1 Ca antag: 7

How did Cc1cc(OCC(=O)Nc2ccc(N3CCN(C(=O)c4ccco4)CC3)cc2)cc(C)c1Cl do in these assays?
CHRM1 agonist: -1; M1 PAM parental: 6; M1 antag: 5; CHO-K1 Ca ag: 2; M1 PAM: -7; CHO-K1 Ca antag: -9

What do the screens show for `O=C(Nc1ccc(S(=O)(=O)NCc2ccccc2)cc1)Nc1ccc2c(c1)OCO2`?
CHRM1 agonist: 3; M1 PAM parental: 10; M1 antag: 27*; CHO-K1 Ca ag: 10; M1 PAM: -12; CHO-K1 Ca antag: 5

Results for O=S(CC(O)(c1ccccc1)c1ccccc1)CC(O)(c1ccccc1)c1ccccc1 ?
CHRM1 agonist: -2; M1 PAM parental: 4; M1 antag: 2; CHO-K1 Ca ag: 0; M1 PAM: 5; CHO-K1 Ca antag: 2

How did Cc1ccc(NC(=O)N(CCCN2CCOCC2)Cc2cccs2)cc1C do in these assays?
CHRM1 agonist: -3; M1 PAM parental: 20; M1 antag: -31; CHO-K1 Ca ag: 0; M1 PAM: 32*; CHO-K1 Ca antag: -14

What do the screens show for `Cc1ccc(CNC(=O)CN(C(=O)C2(C)CC(=O)N=C3C=CC=CN32)c2cccc(C)c2C)cc1` (centres undefined)?
CHRM1 agonist: -10; M1 PAM parental: 13; M1 antag: 2; CHO-K1 Ca ag: 1; M1 PAM: 2; CHO-K1 Ca antag: -7

How did CN(CCC#N)C(=O)COC(=O)c1cc(Cl)cc(Cl)c1N do in these assays?
CHRM1 agonist: -7; M1 PAM parental: 17; M1 antag: -6; CHO-K1 Ca ag: 0; M1 PAM: 12; CHO-K1 Ca antag: -6

What do the screens show for `CCC(CC)C(=O)OCC(=O)C1(O)CCC2C3CCC4=CC(=O)CCC4(C)C3C(O)CC21C` (centres undefined)?
CHRM1 agonist: 0; M1 PAM parental: -14; M1 antag: 68*; CHO-K1 Ca ag: 3; M1 PAM: -29; CHO-K1 Ca antag: -2

How did Cc1cc(C)cc(-c2nnc(SCC(=O)c3c(N)n(C4CC4)c(=O)[nH]c3=O)o2)c1 do in these assays?
CHRM1 agonist: -3; M1 PAM parental: 2; M1 antag: -7; CHO-K1 Ca ag: 1; M1 PAM: 5; CHO-K1 Ca antag: 4

Results for O=C(NC1CCCCCCC1)c1cc(COc2ccc3ncccc3c2)on1 ?
CHRM1 agonist: -5; M1 PAM parental: 2; M1 antag: 49*; CHO-K1 Ca ag: 11; M1 PAM: -18; CHO-K1 Ca antag: 29*

What do the screens show for `CC(C)CN(C(=O)c1cc(=O)[nH]c2ccccc12)c1c(N)n(Cc2ccccc2)c(=O)[nH]c1=O`?
CHRM1 agonist: -2; M1 PAM parental: 13; M1 antag: -1; CHO-K1 Ca ag: 1; M1 PAM: 3; CHO-K1 Ca antag: -10

Results for CCCN1CCN(C(=O)CCS(=O)(=O)c2cc3c(cc2Cl)NC(=O)CO3)CC1 ?
CHRM1 agonist: -4; M1 PAM parental: -11; M1 antag: 13; CHO-K1 Ca ag: 0; M1 PAM: -10; CHO-K1 Ca antag: 26*

How did Cc1ccccc1OCCCCc1c(C)n[nH]c1C do in these assays?
CHRM1 agonist: -2; M1 PAM parental: -4; M1 antag: 29*; CHO-K1 Ca ag: 9; M1 PAM: -13; CHO-K1 Ca antag: 15

What do the screens show for `CC(C)c1cccc(OCCN2CCCC2)c1`?
CHRM1 agonist: -8; M1 PAM parental: -21; M1 antag: 33*; CHO-K1 Ca ag: 0; M1 PAM: -16; CHO-K1 Ca antag: 11

Results for COc1ccc(CNC(=O)c2ccc(-c3c(C)noc3C)c3ccoc23)cc1OC ?
CHRM1 agonist: 1; M1 PAM parental: 8; M1 antag: -20; CHO-K1 Ca ag: 3; M1 PAM: 9; CHO-K1 Ca antag: -5

What do the screens show for `Cc1cc(SCC(=O)c2cccs2)nc2ccccc12`?
CHRM1 agonist: -10; M1 PAM parental: 22; M1 antag: -12; CHO-K1 Ca ag: 1; M1 PAM: 6; CHO-K1 Ca antag: -11

How did CC(=O)c1c(C)[nH]c(C(=O)COC(=O)C2CC2)c1C do in these assays?
CHRM1 agonist: -1; M1 PAM parental: 8; M1 antag: -14; CHO-K1 Ca ag: 1; M1 PAM: 13; CHO-K1 Ca antag: -4

How did Cc1nn(-c2ccccc2)c2nc(C(Cl)(Cl)Cl)[nH]c(=O)c12 do in these assays?
CHRM1 agonist: -4; M1 PAM parental: 11; M1 antag: -1; CHO-K1 Ca ag: 1; M1 PAM: 3; CHO-K1 Ca antag: -4

How did COc1ccc(CNCCC(c2ccccc2)c2ccc3c(c2)OCO3)cc1 (centres undefined) do in these assays?
CHRM1 agonist: -2; M1 PAM parental: 4; M1 antag: 23; CHO-K1 Ca ag: 28*; M1 PAM: -18; CHO-K1 Ca antag: -6

What do the screens show for `O=C(Nc1nnc(SCC(=O)N2CCCCC2)s1)c1c(F)cccc1F`?
CHRM1 agonist: 4; M1 PAM parental: -5; M1 antag: -27; CHO-K1 Ca ag: 0; M1 PAM: 28*; CHO-K1 Ca antag: -23

How did COc1ccc2oc3c(ccc[n+]3C)c(=O)c2c1 do in these assays?
CHRM1 agonist: -2; M1 PAM parental: 5; M1 antag: 4; CHO-K1 Ca ag: 1; M1 PAM: -1; CHO-K1 Ca antag: 2

How did CC(C)c1cc(-c2cc(C(=O)NCc3ccccc3)on2)nc(NCC2CC2)n1 do in these assays?
CHRM1 agonist: 29*; M1 PAM parental: -13; M1 antag: 34*; CHO-K1 Ca ag: 9; M1 PAM: 6; CHO-K1 Ca antag: 14

Results for Cc1cc(C)nc(/N=C(\N)Nc2ccc(OCCC(C)C)cc2)n1 ?
CHRM1 agonist: 33*; M1 PAM parental: -12; M1 antag: 84*; CHO-K1 Ca ag: 33*; M1 PAM: -30; CHO-K1 Ca antag: 52*

How did CCCn1cnnc1CNC(=O)[C@H]1O[C@@H](n2cnc3c(N)ncnc32)[C@H](O)[C@@H]1O do in these assays?
CHRM1 agonist: 0; M1 PAM parental: 10; M1 antag: -36; CHO-K1 Ca ag: 0; M1 PAM: 0; CHO-K1 Ca antag: -4

How did CCOC(=O)C1CCN(C(=O)c2cccc(C(=O)N3CCC(C(=O)OCC)CC3)c2)CC1 do in these assays?
CHRM1 agonist: 4; M1 PAM parental: 14; M1 antag: 1; CHO-K1 Ca ag: 1; M1 PAM: -1; CHO-K1 Ca antag: -19

Results for COc1ccc(CCNC(=O)CSc2nc3[nH]ncc3c(=O)n2-c2ccc(Br)cc2)cc1OC ?
CHRM1 agonist: 25*; M1 PAM parental: 7; M1 antag: 2; CHO-K1 Ca ag: 0; M1 PAM: -4; CHO-K1 Ca antag: -17

What do the screens show for `CCN1CCN(c2nc(-c3ccc(F)cc3)cc(=O)[nH]2)CC1`?
CHRM1 agonist: -2; M1 PAM parental: 14; M1 antag: -8; CHO-K1 Ca ag: 0; M1 PAM: 10; CHO-K1 Ca antag: -6
